Hits are enriched below; roughly 19% of the tested compounds scored in any of these assays.
TDP1 cell noCPT – qHTS for Inhibitors of human tyrosyl-DNA phosphodiesterase 1 (TDP1): qHTS in cells in absence of CPT; Potency, µM (top dose mostly 46.2 µM), for inactives: at the highest dose activity change, negative = growth inhibition, usual class: inhibitors; AID 686978, 2013; 420,000 tested, 15% active; DT40 Tdp1-/- hTDP1 cells, no CPT, ATP luminescence, 48 h; also: potency is read from the fitted curve at half-maximal effect; nearly all actives have a fitted effect of over 55% in size
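Compound effects on proliferation are scored in DT40 Tdp1-/-;hTDP1 cells in the absence of CPT. ATP levels (CellTiter-Glo luminescence) are recorded after a ≥48 hr, 37 °C incubation.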
HT1080-NT tox – kills 2HG-producing HT-1080-NT fibrosarcoma cells; HT-1080-NT fibrosarcoma viability, CellTiter-Glo ATP luminescence, 48 h; Potency, µM (series often up to 46.1 µM), for the others: top-dose activity, negative = less viability, most hits filed as cytotoxic; 360,000 tested, 1.6% active;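 also: NT is the 2HG producing partner of a matched IDH1 knockdown line; potency is read from the fitted curve at half-maximal effect; 0% = DMSO-treated cells and -100% = media-only wells without cells; nearly all actives have a fitted effect of over 55% in size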
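Read-out is CellTiter-Glo luminescence after 10 minutes at room temperature, following 48 hours' compound treatment of HT-1080-NT cells (750 cells/well, RPMI, 5% FBS, 37 degrees C).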
HT1080 IDH1KD tx – HT-1080 IDH1 knockdown cell toxicity (counter line); HT-1080 IDH1 knockdown viability, ATP luminescence, 48 h; 360,000 tested, 2% active; Potency, µM (top dose mostly 46.1 µM), for the others: at the top dose activity, negative = toxicity, usual class: cytotoxic; AID 686971;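 also: potency is read from the fitted curve at half-maximal effect; 0% = DMSO wells and -100% = cell-free medium wells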
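Cytotoxicity counter-line: IDH1KD HT-1080, 48 h, CellTiter-Glo. Curves classed by r2, magnitude and activity.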
IL1B secr inh – inflammasome signaling inhibition, IL-1 beta readout; AID 743279; activity change, % at 57.5 µM; THP-1 LPS/ATP IL-1B secretion, AlphaLISA, 16 h; hits give low values; 360,000 tested, 4.7% active; in the data active = activity change below about -50%; inconclusive = mostly about -30% to -49%
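THP-1 cells pretreated 1 hr with compounds (up to 57.5 uM final), then stimulated with LPS (250 ng/mL final) plus ATP (1.25 mM final); secreted IL-1B measured by AlphaLISA after 16 hr, decreased signal indicating inhibition.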
TDP1 cell CPT – DT40-hTDP1 cell growth loss with CPT; chicken DT40 Tdp1-/-;hTDP1 cells + 20 nM CPT, ATP luminescence, 48 h; Potency, µM (top dose mostly 46.2 µM), for inactives: at the top dose activity change, negative = growth inhibition, actives largely listed as inhibitors; 420,000 tested, 12% active; also: potency is read from the fitted curve at half-maximal effect; nearly all actives have a fitted effect of over 55% in size
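Cell growth measured by CellTiter-Glo luminescence after a minimum 48 h, 37 C compound exposure with 20 nM CPT in Tdp1-knockout DT40 cells stably expressing hTDP1, seeded 400/well; qHTS titration format.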
ELG1 repair inh – inhibitors of ELG1-dependent DNA repair in HEK293T cells; HEK293T ELG1-luciferase reporter, luminescence, 16 h; DNA damage induced by 5-fluorouridine; Potency, µM (series often up to 46.1 µM), for inactives: at the highest dose activity change, negative = inhibition, most hits filed as inhibitors; 330,000 tested, 2.3% active; AID 504467; also: potency is read from the fitted curve at half-maximal effect; nearly all actives have a fitted effect of over 55% in size
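Cells (2,000 per well) received 5-fluorouridine plus test compound or DMSO and were incubated 16 hr at 37 °C, 5% CO2. Luciferase activity was read by luminescence 30 min after ONE-Glo addition; signal suppression marked inhibition of damage-induced ELG1 function.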
An asterisk follows results filed as active; ? = inconclusive; . = no result given; ! = not active in a repeat. Unless noted, calls follow the shape of the dose curve; as a rule, active = well fitted curve in the direction sought with a large enough effect; inconclusive = small, poorly fitted or top-dose-only effect, or another doubt; inactive = no such curve, though single readings can be large; an effect the other way counts as inactive or inconclusive. Unless noted, % is scaled to controls: 0 for no effect and ±100 for the full control effect.

SMILES	TDP1 cell noCPT	HT1080-NT tox	HT1080 IDH1KD tx	IL1B secr inh	TDP1 cell CPT	ELG1 repair inh
Cc1cc(C)cc(NC(=O)c2ccc(S(=O)(=O)C(F)F)cc2)c1	?	-5%	5%	-87*	3%	-12%
O=C(c1ccccc1[N+](=O)[O-])N(CCc1ccccc1)Cc1ccccc1	12µM*	-7%	-5%	-2	16µM*	-10%
CCCCN(C)CCCNC(=O)c1cc(Nc2ccc(OC)c(OC)c2)nc2ccccc12	?	-23%	-17%	?	?	18%
O=S(=O)(c1ccccc1)N1CCC2(CCN(c3cccc(-c4ccccc4)c3)CC2)CC1	-18%	.	.	.	-8%	.
CCN1CCN(c2cc(-c3ccc(F)cc3)c3c(n2)CCCCCC3)CC1	4%	.	.	.	11%	.
CC(=O)Oc1ccc(/C=C/C(=O)CC2OC(Oc3cc(OC(C)=O)c4c(c3)O[C@@H](c3ccc(OC(C)=O)cc3)CC4=O)C(OC(C)=O)C(OC(C)=O)C2OC(C)=O)cc1 (stereo partly drawn)	7.5µM*	.	.	.	8.4µM*	.
CN1C(=O)CC(Nc2cccc3cccc(N)c23)C1=O (stereo not drawn)	-3%	-17%	-12%	17	-1%	?
N#C/C(=C(/O)CSc1ccccn1)c1nc2ccccc2s1	?	-9%	0%	0	15µM*	14%
CCOCCCNC(=O)CN1N=C(c2ccc(C)cc2)CCC1=O	4%	0%	-5%	1	-3%	9%
C=C(C)COc1ccc2c(C)c(CC(=O)N3C[C@H]4C[C@@H](C3)c3cccc(=O)n3C4)c(=O)oc2c1C	18µM*	11%	10%	-8	15µM*	-21%
COC(=O)[C@@]12C[C@@H](CC(=O)NCc3cccc4ccccc34)C(=O)N(Cc3ccco3)C1=CCC(C)(C)C2	?	?	?	-71*	21µM*	.
COc1ccc(CN=C2NC(=O)CC(C(=O)Nc3ccc(Cl)cc3)S2)cc1 (stereo not drawn)	13µM*	?	?	-16	21µM*	-6%
COC(=O)C[C@H]1C=C[C@@H](NC(=O)Nc2c(C)noc2C)[C@@H](CO)O1	3%	19%	18%	14	0%	.
CCOC(=O)C(C(=O)OCC)N(C#N)c1nc(N(C)C)nc(N(C)C)n1	-12%	-21%	-22%	-100*	10%	6%
COc1ccc(C2CC(=O)Oc3c(C(CCN4CCCC(C)C4)c4ccc(N(C)C)cc4)c(OC)cc(OC)c32)cc1 (stereo not drawn)	?	9%	-1%	-11	?	14%
O=C(CCNS(=O)(=O)c1ccccc1)N1CCC(Cc2ccccc2)CC1	?	-18%	-14%	-50*	?	?
CNc1nc(Cl)nc2ncn(C)c12	-2%	0%	-2%	-6	0%	.
COc1cc2sc3ccc(-c4ccc(CN5CCOCC5)cc4)cc3c(=O)c2cc1OC	13µM*	20%	19%	-3	18µM*	?
c1ccc(CCn2nnnc2C(c2cccs2)N2CCOCC2)cc1 (stereo not drawn)	-17%	11%	12%	5	3%	1%
COc1ccc(S(=O)(=O)c2c(Nc3ccccc3F)sc(C(=O)c3cccc(OC)c3)c2N)cc1	6.5µM*	.	.	.	5.2µM*	.
O=C(CSc1ccc2nc(-c3ccccc3)cn2n1)Nc1ccccc1C(F)(F)F	?	.	.	.	-26%	.
COCCN(Cc1cn[nH]c1-c1ccc2cc(OC)ccc2c1)C(C)C	2%	-2%	-1%	-9	-2%	20%
CCc1ccc(-c2nc3c(=O)n(C)c(=O)nc-3n(CC)n2)cc1	2.8µM*	.	.	.	2.8µM*	.
Cc1ccc(CNC(=O)COc2cccc3c2OC(C)(C)C3)cc1	18µM*	-6%	-5%	-15	?	4%
COc1cc(NC(=O)C2CCN(c3nc4ccccc4nc3C(F)(F)F)CC2)cc(OC)c1	26µM*	.	.	.	16µM*	.
SMILES	TDP1 cell noCPT	HT1080-NT tox	HT1080 IDH1KD tx	IL1B secr inh	TDP1 cell CPT	ELG1 repair inh
Oc1c(C(c2ccccc2F)N2CCOCC2)sc2nc(-c3ccco3)nn12 (stereo not drawn)	7%	.	.	.	0%	.
CCSc1nnc(NC(=O)c2nc(S(=O)(=O)Cc3ccc(F)cc3)ncc2Cl)s1	10µM*	?	?	-103*	13µM*	-24%
COc1ccc(CCn2c(NN)nc3c2c(=O)[nH]c(=O)n3C)cc1	5.2µM*	8.2µM*	?	73	4.6µM*	-24%
O=C(/C=C/c1ccc(N2CCCCC2)c([N+](=O)[O-])c1)c1ccc(S(=O)(=O)N2CCCC2)cc1	9.2µM*	7%	3%	6	9.2µM*	?
O=C(COc1ccc(F)cc1)NN1C(=O)CSC1=S	-27%	-6%	-1%	0	7%	10%
CC(O)CNCc1ccc(-c2ccccc2)cc1 (stereo not drawn)	-21%	-29%	-23%	-24	-14%	5%
CC(C)(O)C#Cc1ccc([C@@H]2C[C@H]3CN(c4ccccc4)C(=O)[C@]34CCCN24)s1	?	-23%	?	-72*	-24%	-15%
CC[C@@H]1C(c2cccc(Cl)c2)=NN(c2ccc(Br)cc2)[C@H]1C(=O)N1CCOC1=O	?	?	?	-66*	?	3%
O=C(NCC(c1cccs1)N1CCOCC1)c1ccccc1NS(=O)(=O)c1ccc(Cl)c([N+](=O)[O-])c1 (stereo not drawn)	?	-11%	-2%	-10	?	?
C=C(C(=O)c1ccccc1)C(C)C(=C)C(=O)c1ccccc1	5.8µM*	8.2µM*	5.8µM*	-103*	5.8µM*	21µM*
O=C(Cc1ccccc1)Nc1ccccc1C(=O)N1CCCCCC1	24%	12%	7%	9	?	10%
O=C(Nc1ccccc1C(=O)OCc1cc(=O)n2c3c(sc2n1)CCCC3)c1ccc(F)cc1	?	.	.	.	-22%	.
Cc1nnc(N2C(=O)c3oc4ccccc4c(=O)c3C2c2cccc(OCCC(C)C)c2)s1 (stereo not drawn)	?	.	.	.	-6%	.
CCN1CCN(Cc2ccc(NC(=O)c3cc(NC(=O)c4cc5cccc(OC)c5o4)cc(OC)c3)cc2C(F)(F)F)CC1	4.6µM*	?	?	-107*!	5.8µM*	-17%
CCc1ccc(S(=O)(=O)Nc2ccc(-c3ccc(N4CCCC4)nn3)cc2)cc1	-15%	.	.	.	-22%	.
O=C(NC1CCCC1)c1ccc(CSc2nc3ccncc3n2Cc2cccc(F)c2)cc1	16µM*	.	.	.	?	.
Cc1ccccc1CN1Cc2cccc3c2[C@H](C=CC3)CC1=O	10µM*	.	.	.	11µM*	.
CCN1C(=O)C(O)(CC(=O)c2ccc(-n3cccc3)cc2)c2ccccc21 (stereo not drawn)	?	1%	19%	-21	?	-9%

Bioassay records (PubChem)
